# According to PubChem BioAssay (Tox21):
# Records with an inconclusive call do not appear. Unmarked numbers belong to inactive results. Active and inactive are the calls of the source. The call rests on the fitted dose curve; in most records, active means well fitted inhibition curve with a large enough effect in the repeat runs; inconclusive means weak or mixed curves; inactive means no such curve, though single readings can be large or run the other way.
# Target: Cytochrome P450 2C19 (Homo sapiens) (UniProt P33261)
# Sequence (P33261 whole entry, looked up): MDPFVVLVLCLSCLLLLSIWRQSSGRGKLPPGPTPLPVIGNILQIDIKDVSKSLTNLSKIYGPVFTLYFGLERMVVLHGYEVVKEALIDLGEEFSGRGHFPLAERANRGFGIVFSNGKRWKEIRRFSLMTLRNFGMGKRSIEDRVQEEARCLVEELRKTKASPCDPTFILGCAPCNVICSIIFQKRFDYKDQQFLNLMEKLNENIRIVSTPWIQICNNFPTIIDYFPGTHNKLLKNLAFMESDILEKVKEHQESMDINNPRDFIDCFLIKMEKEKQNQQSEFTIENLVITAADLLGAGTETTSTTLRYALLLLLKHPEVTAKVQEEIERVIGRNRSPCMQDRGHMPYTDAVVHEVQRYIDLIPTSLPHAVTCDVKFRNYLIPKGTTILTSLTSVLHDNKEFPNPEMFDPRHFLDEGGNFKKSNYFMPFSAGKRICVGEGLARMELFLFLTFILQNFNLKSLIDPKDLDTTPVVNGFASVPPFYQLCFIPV
# Experiment: Cytochrome P450 Family 2 Subfamily C Member 19 (CYP2C19) small molecule antagonists: luciferase reporter qHTS assay (AID 1671197); further: nearly all actives have a fitted effect of over 65% in size
# Settings: P450-Glo CYP2C19 enzyme, luciferin luminescence, 1 h; series mostly up to 115 µM; activity change, negative = inhibition: at the top concentration
# From the text: National Center for Advancing Translational Sciences [NCATS]
# U.S. Environmental Protection Agency [EPA]
# National Institutes of Environmental Health Sciences [NIEHS]
# National Toxicology Program [NTP]
# U.S. Food and Drug Administration [FDA]
# Cytochrome P450 (CYP) enzymes are membrane-bound hemeproteins that play a key role in metabolism of drugs and xenobiotics. Evaluation of the effect of chemicals on CYP isozymes is useful to minimize the adverse drug reactions and toxicities in drug development process. Tox21 chemicals were tested for their effect on CYP enzyme activities by using P450-Glo (TM) screening systems (Promega Corporation, Madison, WI). These systems provide a luminescent method containing proluciferin substrates and are converted to luciferin products by CYP isozymes. The luciferin products formed are detected with a luciferin detection reagent, and the amount of light produced is proportional to CYP activity. P450-Glo (TM) CYP2C19 screening system (Catalog. No. V9880) was used to detect the compounds that interfere in CYP2C19 activity. The positive control compound used for CYP2C19 assay is ketoconazole (Sigma-Aldrich, St. Louis, MO).
# Tox21 Assay Protocol Summary:
# Two ul of enzyme-substrate mix was dispensed into medium binding white/solid 1536-well plates (Greiner Bio-One North America Inc., Monroe, NC) using a BioRaptr Flying Reagent Dispenser (FRD, Beckman Coulter, Brea, CA). Compounds dissolved in DMSO and positive control (ketoconazole) were transferred to the assay plates at 23 nl using a Pintool station (Wako, San Diego, CA). The assay plates were incubated at room temperature for 10 min. Then 2 ul of NADPH regeneration solution was added to each well of the assay plates using an FRD and incubated at 37C for 1 h. The reaction was stopped by adding 4 ul of detection reagent using an FRD and after 20 min incubation at room temperature the luminescence signal was measured using a ViewLux plate reader (Perkin Elmer, Shelton, CT). Data were expressed as relative luminescence units.
# On the % scale 0 is the no-effect control and ±100 the full control effect; potency means the concentration at half of the fitted maximal effect.
Structure (SMILES),Potency,"activity change, negative = inhibition"
COc1cc(C(=S)N2CCOCC2)cc(OC)c1OC,21.9 µM (active),–
C=C(C)C1CCC(C)(O)CC1 (stereo not given),–,5.17%
NS(=O)(=O)c1cc2c(cc1Cl)CN(C1CCCCC1)C2=O,–,-12.6% [at 52.9 µM]
CC(C)CCCCOC(=O)c1ccccc1C(=O)OCCCCC(C)C,31.8 µM (active),–
O=C1c2cccc3c2[C@H](CCC3)CN1[C@@H]1CN2CCC1CC2,–,-1.21% [at 52.9 µM]
OCCC(F)(F)C(F)(F)C(F)(F)C(F)(F)C(F)(F)C(F)(F)C(F)(F)C(F)(F)F,–,31.7%
CN(C)CCOCCO,–,22.7%
CC(C)CC(C)CC(C)CC(C)COC(=O)c1ccccc1C(=O)OCC(C)CC(C)CC(C)CC(C)C (stereo not given),65.9 µM (active),–
C[C@@H](Oc1ccc(CNC(=O)c2cccnc2Oc2ccc3c(c2)OCO3)c(F)c1)C(=O)O,–,-11.4%
Cc1ccc2ccc(Cl)cc2n1,–,-14.5% [at 52.9 µM]
CC(S)C(=O)NCC(=O)O (stereo not given),–,10.3% [at 52.9 µM]
O=C1CCCC(=O)O1,–,-5.87%
CCCCCCCCOS(=O)(=O)O,71 µM (active),–
O=C(O)c1cc(Cl)cc([N+](=O)[O-])c1Cl,–,-11.8%
CN1CCN(CC(=O)N2c3ccccc3C(=O)Nc3cccnc32)CC1,–,8.9% [at 10.5 µM]
CC1COc2ccccc2N1 (stereo not given),44.8 µM (active),–
Cc1cccc(C)c1OCC(C)N (stereo not given),–,0.964% [at 52.9 µM]
CCNC(=O)C1CC(C)CCC1C(C)C (stereo not given),17.8 µM (active),–
O=C1CC(c2ccc(Cl)cc2)CC(=O)N1,–,-4.33% [at 52.9 µM]
CCCCCCN,–,-5.51%

Structure (SMILES),Potency,"activity change, negative = inhibition"
CC(=O)c1ccc2c(c1)Cc1ccccc1-2,20 µM (active),–
c1ccc2c(c1)ccc1c3ccccc3ccc21,–,-16.5% [at 52.9 µM]
O=S(=O)(O)c1ccc2cc(O)c(S(=O)(=O)O)cc2c1,–,0.0931%
Cc1ccc(S(=O)(=O)O)c(C)c1,–,11%
CCN1CCc2nc(N)oc2CC1,–,1.06% [at 52.9 µM]
COc1ccc(-c2cc(=O)c3c(O)cc(O[C@@H]4O[C@H](CO[C@@H]5O[C@@H](C)[C@H](O)[C@@H](O)[C@H]5O)[C@@H](O)[C@H](O)[C@H]4O)cc3o2)cc1O,–,18.9% [at 52.9 µM]
CCc1ccc(C=O)cc1,–,3.95%
O=C1c2ccccc2C(=O)N1CCl,–,4.46%
FC(F)(F)c1ccccc1-n1ccnc1,5.49 µM (active),–
COC(=O)c1ccccc1C(=O)c1ccc(OCCN2CCCCC2)cc1,–,26.2% [at 52.9 µM]
CCC(C)(CCC(C)C)C(=O)O (stereo not given),–,-0.0902%
Nc1ccc([N+](=O)[O-])c(N)c1,30.9 µM (active),–
CCOc1cc(NC(C)=O)ccc1C(=O)OC,–,4.52% [at 52.9 µM]
CC(=O)CCCCn1c(=O)c2c(ncn2C)n(C)c1=O,–,21.6% [at 52.9 µM]
CCCCCCCCSCC,–,7.84%
COc1ccc(OC)c(Cl)c1,–,-17%
N[C@@H](CCC(=O)Nc1ccc([N+](=O)[O-])cc1)C(=O)O,–,-9.95%
CC(=O)OC(C)OC(=O)C(C)c1ccc(-c2ccccc2)c(F)c1 (stereo not given),5.49 µM (active),–
O=C(OCC1(COC(=O)c2cccnc2)CCCC(COC(=O)c2cccnc2)(COC(=O)c2cccnc2)C1O)c1cccnc1,38.9 µM (active),–
ClCCCl,–,19.4%
